Source: PubChem
This is a sample that favours compounds with a hit; in the whole collection about 2.4% have one here.
D2 ag-1 – human D2 receptor agonism in beta-arrestin assay | activation, % (concentration not given with the values) | P14416 | DiscoveRx PathHunter D2 beta-arrestin, luminescence, 90 min; 100% = 57 uM dopamine signal | 360,000 compounds, 0.084% hits | AID 624465; in the data active = activation above about 40%
Target sequence (P14416 whole entry, looked up): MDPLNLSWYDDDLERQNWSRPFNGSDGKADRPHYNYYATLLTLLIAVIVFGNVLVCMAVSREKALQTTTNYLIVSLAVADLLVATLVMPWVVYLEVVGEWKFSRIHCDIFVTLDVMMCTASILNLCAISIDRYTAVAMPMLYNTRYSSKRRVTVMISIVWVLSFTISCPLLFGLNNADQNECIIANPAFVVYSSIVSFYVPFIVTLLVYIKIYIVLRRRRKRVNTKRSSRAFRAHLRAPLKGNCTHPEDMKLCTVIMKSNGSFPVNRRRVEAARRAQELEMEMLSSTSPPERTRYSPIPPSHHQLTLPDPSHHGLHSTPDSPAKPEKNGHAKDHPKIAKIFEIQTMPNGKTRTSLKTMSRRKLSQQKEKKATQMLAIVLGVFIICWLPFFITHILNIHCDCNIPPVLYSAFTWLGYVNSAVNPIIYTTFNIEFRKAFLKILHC
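Agonist mode: compounds alone added to overnight-plated D2 PathHunter cells for 90 min at 37 C, with 57 uM final dopamine (EC100) defining full response. Beta-arrestin recruitment detected by chemiluminescent reagent, read after 1 h at ambient temperature.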
D2 PAM-1 – positive allosteric modulators of human D2 dopamine receptor | potentiation, % at 10 µM | 340,000 compounds, 0.34% hits | HEK293 T-REx D2, calcium flux, EC20 dopamine potentiation;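 active = potentiation over 3 SD above the plate norm, cut at about 30% in these data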
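Cells plated with tetracycline inducer and held overnight at 30 C; calcium dye loaded 30–90 min at room temperature; baseline taken, compound added and read 180 s; EC20 dopamine then added and read 180 s.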
D2 PAM-2 – human D2 receptor positive allosteric modulation | DiscoveRx D2 beta-arrestin cells, luminescence, 90 min; 100% = 57 uM dopamine signal | potentiation, % (concentration not given with the values) | 360,000 compounds, 0.23% hits | AID 624464; in the data active = potentiation above about 50%
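PathHunter D2 cells, attached overnight at 37 deg C, received compound in DMSO plus dopamine at EC20 (50 nM final) for 90 min at 37 deg C. Beta-arrestin recruitment was read as luminescence after 1 h with detection reagent at ambient temperature.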
D2 antagonist – antagonists of human D2 dopamine receptor; HEK293 TREx D2 cells, calcium flux, dopamine EC80; inhibition, % at 10 µM; 340,000 compounds, 2% hits; in the data active = inhibition above about 30%; inactive = below that, where a call was filed
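Read-out: kinetic calcium fluorescence (1 cycle/s) in inducible HEK293 T-REx D2 cells after an EC80 dopamine addition that followed 180 s compound preincubation. Loss of the dopamine response indicates antagonism.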
D2 ag-2 – D2 dopamine receptor (human) agonism; P14416; HEK293 T-REx D2 cells, calcium flux agonist mode; activation, % at 2 µM; 340,000 compounds, 0.53% hits; AID 485358;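 active = activation over 3 SD above normal in the single-dose calcium agonist read, cut at about 30% in these data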
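HEK293 Trex D2 cells, tetracycline-induced, o/n 30 C 5% CO2; no-wash Ca dye, RT 30–90 min; 10-cycle baseline, 23 nl cpd added, kinetic Ca read 180 s; agonist hits = positive Ca response.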
Each line names hits and unclear results; the compound was inactive in the other large screens; ! = repeats disagree.

CCOc1ccc(C(c2c(O)cc(C)n(CCOC)c2=O)N2CCN(c3ccc(F)cc3)CC2)cc1 (stereo unspecified)	none (no result: D2 ag-1, D2 PAM-2, D2 antagonist)
CCOCCc1nn2c(=O)cc(COC(=O)c3ccccc3NC(=O)C3CCCCC3)nc2s1	none (no result: D2 ag-1, D2 PAM-2, D2 antagonist, D2 ag-2)
Cc1ccccc1SCC(=O)Nc1cc(S(=O)(=O)N2CCOCC2)ccc1N1CCOCC1	none (no result: D2 antagonist, D2 ag-2)
CCCCn1c(N)c(N(CCOC)C(=O)COc2ccc(C(C)=O)cc2)c(=O)[nH]c1=O	none
O=S(=O)(NCCc1nnc2ccc(SCc3cccnc3)nn12)c1ccccc1	D2 PAM-1 32
Cc1ccc(S(=O)(=O)N(C)C)cc1NC(=O)CSc1ncc(C(F)(F)F)cc1Cl	D2 antagonist 37
c1ccc2c(c1)CCN(CCCNc1nc3ccccc3n3cnnc13)C2	D2 antagonist 69.9
O=S(=O)(CCn1cccc1)CCn1cccc1	D2 PAM-1 30
COc1ccc(C(=O)N2CCN(C3CCC(c4ccccc4)CC3)CC2)cc1OC (stereo unspecified)	none
COc1ccccc1-n1c(SCC(=O)N2CCOCC2)nc2cccnc21	D2 antagonist 60
Cc1cc(C(=O)NC2CCCCC2)c2cc(F)ccc2n1	D2 antagonist 31.5
CN(c1cccc(NS(=O)(=O)c2cccs2)c1)S(C)(=O)=O	D2 PAM-1 30.4
COc1cc(OC)cc(C(=O)Nc2ccc([N+](=O)[O-])cn2)c1	D2 antagonist 50.2
Cc1ccsc1/C=N/NC(=O)c1ccc2ccccc2c1	D2 antagonist 41
CN1c2ccccc2C(C)(C)C12C=Nc1c(ccc3ccccc13)O2 (stereo unspecified)	D2 ag-1 inconclusive, D2 PAM-2 87, D2 antagonist 34
O=C(Nc1cccc(C(=O)N2CCN(c3ccc(Cl)cc3)CC2)c1)c1nsc2ccccc12	none (no result: D2 ag-1, D2 PAM-2, D2 antagonist)
Cc1coc2c1c(C)cc1oc(=O)c(CC(=O)NCCCCCC(=O)O)c(C)c12	D2 PAM-1 46
O=C(O)/C(=C\c1cccc(F)c1)c1ccc(S(=O)(=O)N2CCCCC2)s1	none
Cn1c(N)c(C(=O)CSc2nnnn2-c2ccccc2)c(=O)n(C)c1=O	D2 antagonist 38.6
C#Cc1ccc(CN2CCN(CCCc3ccccc3)C(CCO)C2)cc1 (stereo unspecified)	D2 antagonist 75
COc1ccc(N2CCN(c3oc(/C=C/c4cc(OC)c(OC)c(OC)c4)nc3C#N)CC2)cc1	none (no result: D2 ag-1, D2 PAM-2, D2 antagonist, D2 ag-2)
O=C(NNC(=S)Nc1cccc(C(F)(F)F)c1)c1ccncc1	none (no result: D2 PAM-1, D2 antagonist, D2 ag-2)
O=Cc1c(N2CCCCC2)nc2ccccn2c1=O	none
CC(C)c1ccccc1Oc1c(C(F)(F)F)oc2c(CN3CCN(C)CC3)c(O)ccc2c1=O	none (no result: D2 ag-1, D2 PAM-2, D2 antagonist, D2 ag-2)
CCOC(=O)c1c(Nc2ccc(O)cc2)nnc(-c2ccccc2)c1-c1ccccc1	none (no result: D2 ag-1, D2 PAM-1, D2 PAM-2, D2 antagonist)
O=c1cc(/C=C/c2ccccc2)oc2c1ccc1ccccc12	none
C=CCOc1ccccc1CN1CCC(CO)(CCOc2ccccc2)CC1	D2 antagonist 64
CCOC(=O)C1=C(C)n2c(s/c(=C3\C(=O)Nc4ccccc43)c2=O)=NC1c1ccc(OC)cc1 (stereo unspecified)	D2 antagonist 40
NC(N)=N/N=C/c1ccc(OS(=O)(=O)c2ccccc2)cc1	D2 antagonist 30
CC(=O)Oc1ccc(N(c2ccccc2)S(=O)(=O)c2ccc(C)cc2)cc1	D2 PAM-1 38.7
Cc1ccc(C)c(OCc2cc(C(=O)N(C)Cc3nccn3C)no2)c1	D2 ag-2 35.0
CN1C(=O)c2ccccc2Sc2ccc(NC(=O)COc3ccc(Cl)cc3)cc21	none (no result: D2 ag-1, D2 PAM-2, D2 antagonist, D2 ag-2)
CCCCNC(=O)CSc1nc2nc(C)c(Cc3ccccc3C)c(C)n2n1	none (no result: D2 ag-1, D2 PAM-2, D2 antagonist, D2 ag-2)
COc1ccc(NC(=O)CCCc2ccccc2)c(OC)c1	none
CCc1sc(C(=O)Nc2cc(Cl)ccc2N2CCCCC2)cc1C	none
Cn1c(=O)c(=O)n(C)c2cc([N+](=O)[O-])c([N+](=O)[O-])cc21	D2 ag-1 inconclusive, D2 PAM-2 54
CCOc1ccc(N(CC(=O)NCc2ccc(OC)cc2)S(=O)(=O)c2c(C)[nH]c(=O)[nH]c2=O)cc1	none (no result: D2 antagonist)
O=C(Nc1ccno1)Nc1ccc(Cl)cc1Cl	D2 ag-1 inconclusive, D2 PAM-2 62
O=S(=O)(NCC1CCCO1)c1ccc(S(=O)(=O)N(Cc2ccccn2)C2CC2)cc1 (stereo unspecified)	D2 antagonist 74
O=C(O)c1ccc(N/N=C/c2ccc(-c3cccc(Cl)c3)o2)cc1	none (no result: D2 PAM-1, D2 antagonist, D2 ag-2)
COc1cc(C2CC(=O)Oc3c(C(CCN4CCN(c5ccccc5)CC4)c4ccc(N(C)C)cc4)c(OC)cc(OC)c32)cc(OC)c1OC (stereo unspecified)	none
COc1ccccc1C(=O)c1c(N)c(-c2nc(-c3ccccc3)cs2)c2ccccn12	none (no result: D2 ag-1, D2 PAM-2, D2 antagonist, D2 ag-2)
CN(Cc1cnn(C)c1)C(=O)C1CCC(=O)N(Cc2cccc(C(F)(F)F)c2)C1 (stereo unspecified)	none (no result: D2 PAM-1, D2 antagonist, D2 ag-2)
COC(=O)c1cc(NC(=O)Cc2cc(OC)c(OC)c(OC)c2)cc(C(=O)OC)c1	D2 antagonist 40
c1ccc(C(c2nnnn2Cc2ccco2)N2CCN(c3nc4ccccc4s3)CC2)cc1 (stereo unspecified)	D2 PAM-1 30
Cc1c(Cl)cccc1NC(=O)CC1SCCNC1=O (stereo unspecified)	none
CSc1ccccc1NC(=O)c1cnc2scc(C)n2c1=O	D2 PAM-1 36
COc1ccc(S(=O)(=O)CCc2nc3ccccc3s2)cc1	D2 antagonist 59.1
CC(C)c1nnc(NC(=O)CCC(=O)Nc2ccc3cn[nH]c3c2)s1	D2 antagonist 61
COc1ccccc1C1C(C(N)=O)=C(C)Nc2nc(SCc3ccccc3F)nn21 (stereo unspecified)	none (no result: D2 ag-1, D2 PAM-2, D2 antagonist)
CCOC(=O)N1CCC(NCCNC(=O)c2ccc(F)c(F)c2)CC1	D2 antagonist 59
COc1ccc(N2C(=O)C(CC(=O)Nc3ccc(F)cc3)N(Cc3ccc4c(c3)OCO4)C2=O)cc1 (stereo unspecified)	none (no result: D2 ag-1, D2 PAM-2, D2 antagonist)
CCOC(=O)N1CCN(Cc2nc3cc(NC(=O)c4ccccc4Cl)ccc3n2C(C)C)CC1	none (no result: D2 ag-1, D2 PAM-2, D2 antagonist)
O=C(Nc1cccc(Cl)c1)c1ccc2nc(CCc3ccccc3)oc2c1	none (no result: D2 ag-1, D2 PAM-2, D2 antagonist)
COc1ccc(Br)cc1CNC(=O)c1cc(=O)[nH]c2ccc(S(=O)(=O)N3CCCCC3)cc12	none (no result: D2 ag-1, D2 PAM-2, D2 antagonist)
Cc1ccc(-c2onc3ccc(C=O)cc23)cc1	D2 PAM-2 59
COc1cc(CNc2ccc3[nH]c(=O)[nH]c3c2)cc(Br)c1OCC(=O)NC(C)(C)C	none
O=C(c1cccc(Br)c1)N1CCN(C(=O)N2CCOCC2)CC1	none
N/C(=N\OC(=O)c1ccccc1Cl)c1cccnc1	D2 PAM-2 96.3
Cc1ccc(-c2c(C)n3c4c(=O)n(C)c(=O)n(C)c4nc3n2-c2cccc(O)c2)cc1	none (no result: D2 ag-1, D2 PAM-2, D2 antagonist)
Cc1ccnn1CC(=O)N/N=C/c1cn[nH]c1-c1ccccc1	D2 antagonist 44
COc1ccc(-c2nc(CSCC(=O)NCCC(C)C)c(C)o2)cc1OC	none (no result: D2 ag-1, D2 PAM-2, D2 antagonist)
N/C(Cc1ccc(Cl)cc1Cl)=N\OC(=O)c1cccs1	D2 PAM-2 119
CCc1ccccc1NC(=O)Cn1c(=O)n(Cc2ccc(OC)cc2)c(=O)c2oc3ccccc3c21	none (no result: D2 ag-1, D2 PAM-2, D2 antagonist)
CC(OC(=O)c1cccnc1SCc1cc(=O)n2ccccc2n1)c1ccccn1 (stereo unspecified)	D2 PAM-1 30.1
